According to ChEMBL document CHEMBL1157539, “Thousands of chemical starting points for antimalarial lead identification” (Nature, 2010):
The full ranking holds about 13,000 compounds; the median of “IFI” is about 4, and the highest 2% start at about 17. Shown is part of a subset that was picked to be rich in the highest values.

assay: GSK_TCMDC: Inhibition Frequency Index (IFI). The number of non-kinase HTS assays where a compound showed > 50 % inhibition, expressed as a percentage of the number of such assays in which the compound was tested; type: functional

Compound | IFI [%]
Nc1c2ccccc2nc2ccc(Cl)cc12 | 9.03
O=C(Nc1cccc(Cl)c1)c1cnc(N2CCN(c3ccncc3)CC2)c(Cl)c1 | 16.7
Cc1cccc2nc(-c3cccc(-c4ccc(NC(=O)Nc5ccc(Cl)c(Cl)c5)cc4)c3)[nH]c12 | 7.07
C[C@H]1CN(Cc2ccc(-c3cccc(CNC(=O)c4cccc(C(=O)c5ccc(Cl)c(Cl)c5)c4)c3)s2)CCN1 | 16.2
CC(C)CCNC(=O)C1Cc2c([nH]c3ccc(Br)cc23)C2(CCN(Cc3ccccc3)CC2)N1 (stereo not given) | 7.04
O=C1Nc2cccc3c2C1(CCCCN1CCC(c2c(-c4ccc(F)cc4)[nH]c4ccccc24)CC1)CCC3 (stereo not given) | 7.91
Cc1ccc(NC(=O)c2ccc(N3CCN(c4ccncc4)CC3)cc2)cc1F | 6.9
N#Cc1cccc(CN2CCCN(Cc3ccc(C(=O)Nc4ccc(Cl)cc4)cc3)CC2)c1 | 7.87
COc1ccc(NC(=O)CCNc2cc(C)nc(NCCc3ccc(F)cc3)n2)cc1 | 4.88
Cc1ccccc1CN1CCCN(Cc2ccc(C(=O)Nc3ccc(C(C)(C)C)cc3)cc2)CC1 | 18.4
CCN(CC)CCNC(=O)/C(=C/C=C/c1cc2cc(Cl)c(Cl)cc2[nH]1)OC | 7.63
Cc1[nH]c(C)c(-c2ccc(OCc3cccc(C(F)(F)F)c3)nc2)c(=O)c1Br | 13.8
Cc1ccc(CCC(C)NCC(O)c2cccc(Cl)c2)cc1 (stereo not given) | 2.96
COc1ccc2ccccc2c1CCCCN1CCN(CC(c2ccc(F)cc2)N2CCC2)CC1 (stereo not given) | 18.4
Cc1[nH]c(C)c(-c2ccc(OCc3ccc(F)cc3)nc2)c(=O)c1Br | 3.57
Cc1ccc(/C=C/C(=O)NC2CCC(N3CCC(c4ccccc4C)CC3)CC2)cc1C (stereo not given) | 15
Cc1ccccc1CN1CCCN(Cc2ccc(C(=O)Nc3ccc(Cl)cc3)cc2)CC1 | 10.2
O=C(Nc1ccc(Cl)c(Cl)c1)Nc1ccccc1N1CCNCC1 | 15
COc1ccc(-c2nc3cccnc3n2CC(=O)Nc2c(C)cc(C)cc2C)c(OC)c1 | 5.56
Cn1c(=O)c2cc(C(=O)NCCCN3CCCCCC3)sc2c2ccccc21 | 3.23

Compound | IFI [%]
CCn1c(-c2nonc2N)nc2c(-c3cccc(NC(=O)NC45CC6CC(CC(C6)C4)C5)c3)ncc(OCCCN)c21 | 16.7
CCOc1ccc2nc3cc(N)ccc3c(N)c2c1 | 2.08
CCN1CCC(N(Cc2ccc(-c3ccc(C(F)(F)F)cc3)cc2)C(=O)Cn2c(SCc3ccc(F)cc3)nc(=O)c3c2CCC3)CC1 | 12.5
CN(C)c1ccc(-c2ccc(C(=O)NC3CCN(Cc4cccc(C(F)(F)F)c4)CC3)s2)cc1 | 11.1
CCN(CC)/C(=N/C(=N)NCc1cccc(Cl)c1)NCCCCCCN/C(=N\C(=N)NCc1cccc(Cl)c1)N(CC)CC | 13.8
COc1cccc(OC)c1CN1CCC(N(C)CCCCCCCCN2CCC(OC(=O)Nc3ccccc3-c3ccccc3)CC2)CC1 | 13.1
O=C(NC1CCC(CCN2CCc3ccc(-c4cnccn4)cc3CC2)CC1)c1cccc(-n2cccn2)c1 (stereo not given) | 5.3
COc1ccccc1CCNc1nc(C)cc(N[C@@H](Cc2ccccc2)C(=O)NCc2cccs2)n1 | 9.76
c1cc(-c2ccc(CNC3CCOCC3)cc2)cc(-c2nc3ccccc3[nH]2)c1 | 0.97
COc1ccc2c(=NN=Cc3ccc(OC)c4ccccc34)cc(C)[nH]c2c1 | 2.14
COc1ccc(N2CCN(CCCCNC(=O)c3ccc(NC(=O)c4cc(C(F)(F)F)cc(C(F)(F)F)c4)cc3)CC2)cc1OC | 3.51
CCN(CC)CCNC(=O)c1ccc(NC(=O)c2oc3c(Cl)cccc3c2C)cc1 | 4.76
NS(=O)(=O)c1cccc(Nc2nc(N[C@@H]3CCNC3)nc3cc[nH]c(=O)c23)c1 | 18.2
C[C@@]12C[C@@H](Nc3nc(NCCc4ccc(O)cc4)nc(N4CCNCC4)n3)C[C@@H](C1)c1cccc(Cl)c1O2 | 20.9
NC[C@H](CC1CCCCC1)NC(=O)c1ccc(-c2ccnc3[nH]ccc23)s1 | 22.2
Cc1nc(-c2cccc(Nc3nccc(NCC(O)c4ccccc4)n3)c2)cs1 (stereo not given) | 24.1
Cc1cc(N[C@@H](Cc2ccccc2)C(=O)NCCOc2ccccc2)nc(NCCc2cccs2)n1 | 11.6
Cc1cccn2c(=O)c3cc(C(=O)NCCc4ccccc4)c(=N)n(CCCOC(C)C)c3nc12 | 4.3
Cc1[nH]c(C)c(-c2ccc(Oc3ccccc3)cc2)c(=O)c1Br | 6.11
Cc1ccccc1C1CCN(C2CCC(NC(=O)c3cc(-c4ccc(Cl)cc4)cs3)CC2)CC1 (stereo not given) | 22.4

Compound | IFI [%]
COc1cccc2c(N/N=C/c3ccccc3[N+](=O)[O-])ccnc12 | 3.62
Cc1cccc(Nc2nccc(Nc3cccc(C(=O)NCCN4CCOCC4)c3)n2)c1 | 0
CNCc1cccc2nc(-c3ccc(Cc4cc(Cl)ccc4OCC(C)C)o3)[nH]c12 | 16.7
CC(C)(C(=O)Nc1ccc(C2CCC(NCC3CC3)CC2)c(Cl)c1)c1ccc(C(F)(F)F)cc1 (stereo not given) | 25
CC1(C)NC(N)=NC(=N)N1OCCOc1cccc(C(F)(F)F)c1 | 3.7
CC(C)(C)C(=O)Nc1ccc(N2CCN(C(c3ccccc3)c3ccccc3)CC2)c(Cl)c1 | 3.51
CC(C)COc1ccc(Cl)cc1Cc1ccc(-c2nc3ccc(F)c(F)c3[nH]2)o1 | 11.3
Cc1cc(=NN=Cc2ccccc2F)c2cc(F)ccc2[nH]1 | 0
NS(=O)(=O)c1cccc(-c2ccc3nccc(-c4cccc(S(N)(=O)=O)c4)c3c2)c1 | 0
Clc1ccc(Cl)c2[nH]c(CNCCCNc3nc4ccccc4[nH]3)cc12 | 4.38
CCNC(=O)Nc1ccc(N(C)c2ccnc(NC3CC3)n2)cc1 | 2.97
COc1cc(CC2c3cc(O)c(Cl)cc3CCN2C)c(OC)cc1C (stereo not given) | 2.13
COc1ccc(CNCc2cccc(-c3ccc(-c4nc5cccc(C)c5[nH]4)s3)c2)cc1 | 10.4
Oc1ccc(-c2cc(COc3ccccc3C(F)(F)F)c(C3=CCNCC3)cc2COc2ccccc2C(F)(F)F)cc1 | 17.3
Cc1[nH]c(C)c(-c2ccc(-c3ccccc3C(F)(F)F)nc2)c(=O)c1Br | 0.92
O=C(NC(Nc1ccc([N+](=O)[O-])cc1)C(Cl)(Cl)Cl)c1ccc(Cl)cc1 (stereo not given) | 19.9
Cc1c(Cl)cccc1S(=O)(=O)Nc1cccc(CCN2CCC(N3CCCCC3)CC2)c1 | 14.3
O=C(Nc1ccc(CN2CCOCC2)cc1)c1ccc(-c2ccc(Cl)cc2)o1 | 2.78
O=C(/C=C/c1ccccc1Cl)Nc1ccc(Br)c(OCCN2CCCCC2)c1 | 5.52
CC(C)c1ccc(CN2CCC(CNC(=O)c3cc(-c4cccc(F)c4)cs3)C2)cc1 (stereo not given) | 14.3
